From PubChem BioAssay (NCATS)
Records with an inconclusive call do not appear. Activity calls are given as the source filed them. Unless noted, the call rests on the fitted dose curve; in most records, active means well fitted curve in the direction sought with a large enough effect; inconclusive means small, poorly fitted or top-dose-only effect, or another doubt; inactive means no such curve, though single readings can be large; an effect the other way counts as inactive or inconclusive.

Legend:
[1] = target: Ubiquitin carboxyl-terminal hydrolase 1 (Homo sapiens) (UniProt O94782); assay: Inhibitors of USP1/UAF1: Pilot qHTS (AID 504865);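 further: rhodamine fluorescence freed from ubiquitin-rhodamine substrate followed over time; top concentration of the series differs between compounds; on the % scale 0 is the no-effect control and ±100 the full control effect; nearly all actives have a fitted effect of over 35% in size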
Ubiquitin carboxyl-terminal hydrolase 1 (Homo sapiens), sequence (O94782 whole entry, looked up): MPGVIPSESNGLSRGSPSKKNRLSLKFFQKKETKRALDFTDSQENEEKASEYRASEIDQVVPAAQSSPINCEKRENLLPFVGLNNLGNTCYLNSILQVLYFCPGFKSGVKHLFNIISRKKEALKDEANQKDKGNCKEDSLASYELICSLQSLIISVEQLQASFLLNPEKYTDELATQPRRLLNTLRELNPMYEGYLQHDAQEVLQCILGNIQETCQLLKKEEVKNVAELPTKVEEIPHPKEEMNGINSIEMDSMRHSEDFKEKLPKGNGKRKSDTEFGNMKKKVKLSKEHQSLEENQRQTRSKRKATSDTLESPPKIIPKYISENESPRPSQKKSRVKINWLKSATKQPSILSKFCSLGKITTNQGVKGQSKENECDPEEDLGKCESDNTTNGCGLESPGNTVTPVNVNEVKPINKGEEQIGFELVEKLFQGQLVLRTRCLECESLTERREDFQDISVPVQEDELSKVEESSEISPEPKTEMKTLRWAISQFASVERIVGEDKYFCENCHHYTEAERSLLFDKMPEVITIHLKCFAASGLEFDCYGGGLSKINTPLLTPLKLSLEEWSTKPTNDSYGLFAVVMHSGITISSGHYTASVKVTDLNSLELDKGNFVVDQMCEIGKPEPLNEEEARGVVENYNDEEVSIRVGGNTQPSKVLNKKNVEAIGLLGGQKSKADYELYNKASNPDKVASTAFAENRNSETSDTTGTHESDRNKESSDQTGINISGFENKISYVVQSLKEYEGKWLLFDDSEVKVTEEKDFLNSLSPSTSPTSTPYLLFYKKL
Outline: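 Enzyme-free wells gave the negative control, while test wells held 1nM USP1/UAF1 preincubated with compound for 15 min at room temperature. Ub-Rho at 150nM final started the reaction, and fluorescence at 480/540 nm was recorded kinetically.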

[2] = target: Luciferin 4-monooxygenase (Photinus pyralis) (UniProt P08659); assay: Biochemical firefly luciferase enzyme assay for NPC (AID 624030);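 further: purified P. pyralis luciferase at 10 nM with luciferin and ATP substrate; 0% = DMSO and -100% = full luciferase inhibition by PTC124 control; nearly all actives have a fitted effect of over 70% in size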
Luciferin 4-monooxygenase (Photinus pyralis), sequence (P08659 whole entry, looked up): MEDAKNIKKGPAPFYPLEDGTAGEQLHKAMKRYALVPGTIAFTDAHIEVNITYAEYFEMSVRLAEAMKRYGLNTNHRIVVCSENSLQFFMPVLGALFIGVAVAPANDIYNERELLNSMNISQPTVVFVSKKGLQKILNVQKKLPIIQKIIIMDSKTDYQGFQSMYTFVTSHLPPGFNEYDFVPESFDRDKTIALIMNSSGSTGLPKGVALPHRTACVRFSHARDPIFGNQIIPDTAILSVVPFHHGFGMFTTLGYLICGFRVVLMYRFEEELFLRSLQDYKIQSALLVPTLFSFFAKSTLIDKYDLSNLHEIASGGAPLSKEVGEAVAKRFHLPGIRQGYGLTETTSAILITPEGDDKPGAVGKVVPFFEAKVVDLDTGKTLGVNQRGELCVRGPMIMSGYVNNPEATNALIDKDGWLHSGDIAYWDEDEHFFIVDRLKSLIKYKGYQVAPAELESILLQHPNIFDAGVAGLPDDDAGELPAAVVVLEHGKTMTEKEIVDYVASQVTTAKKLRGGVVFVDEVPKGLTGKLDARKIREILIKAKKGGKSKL
Outline: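 Direct inhibition of firefly luciferase enzyme (10 nM final, 50 mM Tris Acetate) assessed by luminescence within 5 minutes. Percent activity scaled between DMSO and PTC124 positive control, with concentration-effect curves classified by fit quality and response.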

[3] = S16 Schwann cell viability assay (CellTiter-Glo assay) (AID 624031);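 further: native untransfected S16 rat Schwann cells; cellular ATP luminescence as a viability measure; plate controls were DMSO-treated cells for no effect and cell-free wells for full effect; nearly all actives have a fitted effect of over 70% in size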
Outline: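 Cells were seeded at 500-750 per well in phenol red-free DMEM with 10% FBS and left overnight. Compounds or DMSO were pinned in, incubation ran 24 h at 37 °C/5% CO2, then CellTiter-Glo reagent was added and luminescence measured.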

[4] = S16 Schwann cell PMP22 intronic element firefly luciferase assay (AID 624032);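 further: plate controls were DMSO for no effect and PTC124 positive control mean for full effect; nearly all actives have a fitted effect of over 30% in size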
Outline: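 Luciferase reporter of PMP22 intronic-element expression in stably transfected S16 rat Schwann cells, read by ONE-Glo luminescence after 24 h compound exposure at 37 C. Activity scaled between DMSO (0%) and positive-control PTC124; concentration-effect curves quality-classified.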

[5] = S16 Schwann cell PMP22 intronic element beta-lactamase assay (AID 624044; calls by dose curve;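 further: 0% = DMSO and -100% = potassium clavulanate positive control; nearly all actives have a fitted effect of over 15% in size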)
Outline: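 Beta-lactamase reporter under a PMP22 intronic regulatory element in stable S16 rat Schwann cells; 24 h compound exposure. 460 nm blue signal normalized between DMSO (0%) and potassium clavulanate, with 535 nm FRET tracking viability; curves classed by r2 and response.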

[6] = qHTS profiling for inhibitors of Plasmodium falciparum proliferation (AID 504749);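 further: 0% = DMSO vehicle and full inhibition = artemisinin control; nearly all actives have a fitted effect of over 60% in size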; conditions: P. falciparum in erythrocytes, SYBR Green DNA, 72 h, at 28.7 µM (top of the series)
Outline: (§1)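 SYBR Green fluorescence of parasite DNA, read after lysis and overnight dark incubation, measured growth over 72 h in erythrocyte culture at 0.3% parasitemia and 2.5% hematocrit. Data normalised to DMSO and 0.29 uM artemisinin, with plate-drift correction.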

[7] = test system: 3D7; assay: as above; conditions: P. falciparum in erythrocytes, SYBR Green DNA, 72 h; series mostly up to 28.7 µM
Outline: as §1

[8] = test system: 7G8; assay: as above; conditions: P. falciparum in erythrocytes, SYBR Green DNA, 72 h; series mostly up to 28.7 µM
Outline: as §1

[9] = test system: AA1029; assay: as above; conditions: P. falciparum in erythrocytes, SYBR Green DNA, 72 h; series mostly up to 28.7 µM
Outline: as §1

[10] = test system: AS120; assay: as above; conditions: P. falciparum in erythrocytes, SYBR Green DNA, 72 h; series mostly up to 28.7 µM
Outline: as §1

[11] = test system: ATS189; assay: as above; conditions: P. falciparum in erythrocytes, SYBR Green DNA, 72 h; series mostly up to 28.7 µM
Outline: as §1

[12] = test system: ATS95; assay: as above; conditions: P. falciparum in erythrocytes, SYBR Green DNA, 72 h; series mostly up to 28.7 µM
Outline: as §1

[13] = test system: C2A; assay: as above; conditions: P. falciparum in erythrocytes, SYBR Green DNA, 72 h; series mostly up to 28.7 µM
Outline: as §1

[14] = test system: CP185; assay: as above; conditions: P. falciparum in erythrocytes, SYBR Green DNA, 72 h; series mostly up to 28.7 µM
Outline: as §1

[15] = test system: CP191; assay: as above; conditions: P. falciparum in erythrocytes, SYBR Green DNA, 72 h; series mostly up to 28.7 µM
Outline: as §1

[16] = test system: CP192; assay: as above; conditions: P. falciparum in erythrocytes, SYBR Green DNA, 72 h; series mostly up to 28.7 µM
Outline: as §1

[17] = test system: CP194; assay: as above; conditions: P. falciparum in erythrocytes, SYBR Green DNA, 72 h; series mostly up to 28.7 µM
Outline: as §1

[18] = test system: CP201; assay: as above; conditions: P. falciparum in erythrocytes, SYBR Green DNA, 72 h; series mostly up to 28.7 µM
Outline: as §1

[19] = test system: CP203; assay: as above; conditions: P. falciparum in erythrocytes, SYBR Green DNA, 72 h; series mostly up to 28.7 µM
Outline: as §1

[20] = test system: CP211; assay: as above; conditions: P. falciparum in erythrocytes, SYBR Green DNA, 72 h; series mostly up to 28.7 µM
Outline: as §1

[21] = test system: CP215; assay: as above; conditions: P. falciparum in erythrocytes, SYBR Green DNA, 72 h; series mostly up to 28.7 µM
Outline: as §1

[22] = test system: CP217; assay: as above; conditions: P. falciparum in erythrocytes, SYBR Green DNA, 72 h; series mostly up to 28.7 µM
Outline: as §1

[23] = test system: CP237; assay: as above; conditions: P. falciparum in erythrocytes, SYBR Green DNA, 72 h; series mostly up to 28.7 µM
Outline: as §1

[24] = test system: CP238; assay: as above; conditions: P. falciparum in erythrocytes, SYBR Green DNA, 72 h; series mostly up to 28.7 µM
Outline: as §1

[25] = test system: CP247; assay: as above; conditions: P. falciparum in erythrocytes, SYBR Green DNA, 72 h; series mostly up to 28.7 µM
Outline: as §1

[26] = test system: CP250; assay: as above; conditions: P. falciparum in erythrocytes, SYBR Green DNA, 72 h; series mostly up to 28.7 µM
Outline: as §1

[27] = test system: CP252; assay: as above; conditions: P. falciparum in erythrocytes, SYBR Green DNA, 72 h; series mostly up to 28.7 µM
Outline: as §1

[28] = test system: CP256; assay: as above; conditions: P. falciparum in erythrocytes, SYBR Green DNA, 72 h; series mostly up to 28.7 µM
Outline: as §1

[29] = test system: CP260; assay: as above; conditions: P. falciparum in erythrocytes, SYBR Green DNA, 72 h; series mostly up to 28.7 µM
Outline: as §1

[30] = test system: CP262; assay: as above; conditions: P. falciparum in erythrocytes, SYBR Green DNA, 72 h; series mostly up to 28.7 µM
Outline: as §1

[31] = test system: CP265; assay: as above; conditions: P. falciparum in erythrocytes, SYBR Green DNA, 72 h; series mostly up to 28.7 µM
Outline: as §1

[32] = test system: CP266; assay: as above; conditions: P. falciparum in erythrocytes, SYBR Green DNA, 72 h; series mostly up to 28.7 µM
Outline: as §1

[33] = test system: CP268; assay: as above; conditions: P. falciparum in erythrocytes, SYBR Green DNA, 72 h; series mostly up to 28.7 µM
Outline: as §1

[34] = test system: CP269; assay: as above; conditions: P. falciparum in erythrocytes, SYBR Green DNA, 72 h; series mostly up to 28.7 µM
Outline: as §1

[35] = test system: CP286; assay: as above; conditions: P. falciparum in erythrocytes, SYBR Green DNA, 72 h; series mostly up to 28.7 µM
Outline: as §1

[36] = test system: CP291; assay: as above; conditions: P. falciparum in erythrocytes, SYBR Green DNA, 72 h; series mostly up to 28.7 µM
Outline: as §1

[37] = test system: CP297; assay: as above; conditions: P. falciparum in erythrocytes, SYBR Green DNA, 72 h; series mostly up to 28.7 µM
Outline: as §1

[38] = test system: CP305; assay: as above; conditions: P. falciparum in erythrocytes, SYBR Green DNA, 72 h; series mostly up to 28.7 µM
Outline: as §1

[39] = test system: CP315; assay: as above; conditions: P. falciparum in erythrocytes, SYBR Green DNA, 72 h; series mostly up to 28.7 µM
Outline: as §1

[40] = test system: CP325; assay: as above; conditions: P. falciparum in erythrocytes, SYBR Green DNA, 72 h; series mostly up to 28.7 µM
Outline: as §1

[41] = test system: CP329; assay: as above; conditions: P. falciparum in erythrocytes, SYBR Green DNA, 72 h; series mostly up to 28.7 µM
Outline: as §1

[42] = test system: CP335; assay: as above; conditions: P. falciparum in erythrocytes, SYBR Green DNA, 72 h; series mostly up to 28.7 µM
Outline: as §1

[43] = test system: DIV14; assay: as above; conditions: P. falciparum in erythrocytes, SYBR Green DNA, 72 h; series mostly up to 28.7 µM
Outline: as §1

[44] = test system: DIV17; assay: as above; conditions: P. falciparum in erythrocytes, SYBR Green DNA, 72 h; series mostly up to 28.7 µM
Outline: as §1

[45] = test system: DIV30; assay: as above; conditions: P. falciparum in erythrocytes, SYBR Green DNA, 72 h; series mostly up to 28.7 µM
Outline: as §1

[46] = test system: Dd2; assay: as above; conditions: P. falciparum in erythrocytes, SYBR Green DNA, 72 h; series mostly up to 28.7 µM
Outline: as §1

[47] = test system: ECU; assay: as above; conditions: P. falciparum in erythrocytes, SYBR Green DNA, 72 h; series mostly up to 28.7 µM
Outline: as §1

[48] = test system: FAB9; assay: as above; conditions: P. falciparum in erythrocytes, SYBR Green DNA, 72 h; series mostly up to 28.7 µM
Outline: as §1

[49] = test system: GB4; assay: as above; conditions: P. falciparum in erythrocytes, SYBR Green DNA, 72 h; series mostly up to 28.7 µM
Outline: as §1

[50] = test system: HB3; assay: as above; conditions: P. falciparum in erythrocytes, SYBR Green DNA, 72 h; series mostly up to 28.7 µM
Outline: as §1

[51] = test system: ICS; assay: as above; conditions: P. falciparum in erythrocytes, SYBR Green DNA, 72 h; series mostly up to 28.7 µM
Outline: as §1

[52] = test system: JCK; assay: as above; conditions: P. falciparum in erythrocytes, SYBR Green DNA, 72 h; series mostly up to 28.7 µM
Outline: as §1

[53] = test system: N140; assay: as above; conditions: P. falciparum in erythrocytes, SYBR Green DNA, 72 h; series mostly up to 28.7 µM
Outline: as §1

[54] = test system: P93_24; assay: as above; conditions: P. falciparum in erythrocytes, SYBR Green DNA, 72 h; series mostly up to 28.7 µM
Outline: as §1

[55] = test system: P94_40; assay: as above; conditions: P. falciparum in erythrocytes, SYBR Green DNA, 72 h; series mostly up to 28.7 µM
Outline: as §1

[56] = test system: PAD; assay: as above; conditions: P. falciparum in erythrocytes, SYBR Green DNA, 72 h; series mostly up to 28.7 µM
Outline: as §1

[57] = test system: PC15; assay: as above; conditions: P. falciparum in erythrocytes, SYBR Green DNA, 72 h; series mostly up to 28.7 µM
Outline: as §1

[58] = test system: PC26; assay: as above; conditions: P. falciparum in erythrocytes, SYBR Green DNA, 72 h; series mostly up to 28.7 µM
Outline: as §1

[59] = test system: PC49; assay: as above; conditions: P. falciparum in erythrocytes, SYBR Green DNA, 72 h; series mostly up to 28.7 µM
Outline: as §1

[60] = test system: SC27B; assay: as above; conditions: P. falciparum in erythrocytes, SYBR Green DNA, 72 h; series mostly up to 28.7 µM
Outline: as §1

[61] = test system: TAB109; assay: as above; conditions: P. falciparum in erythrocytes, SYBR Green DNA, 72 h; series mostly up to 28.7 µM
Outline: as §1

[62] = test system: TAB113; assay: as above; conditions: P. falciparum in erythrocytes, SYBR Green DNA, 72 h; series mostly up to 28.7 µM
Outline: as §1

[63] = test system: TAB165; assay: as above; conditions: P. falciparum in erythrocytes, SYBR Green DNA, 72 h; series mostly up to 28.7 µM
Outline: as §1

[64] = test system: W2; assay: as above; conditions: P. falciparum in erythrocytes, SYBR Green DNA, 72 h; series mostly up to 28.7 µM
Outline: as §1

CC(=O)OCC1=C(C(=O)O)N2C(=O)C(NC(=O)Cc3ccccc3)C2SC1 (stereo not given)
inactive: Potency [1] | Potency [2] | Potency [3] | Potency [4] | Potency [5] | activity, negative = inhibition ([6]; parasite line A) 1.08% | activity, negative = inhibition ([6]; parasite line B) 0.234% | Potency [7] | Potency [8] | Potency [9] | Potency [10] | Potency [11] | Potency [12] | Potency [13] | Potency [14] | Potency [15] | Potency [16] | Potency [17] | Potency [18] | Potency [19] | Potency [20] | Potency [21] | Potency [22] | Potency [23] | Potency [24] | Potency [25] | Potency [26] | Potency [27] | Potency [28] | Potency [29] | Potency [30] | Potency [31] | Potency [32] | Potency [33] | Potency [34] | Potency [35] | Potency [36] | Potency [37] | Potency [38] | Potency [39] | Potency [40] | Potency [41] | Potency [42] | Potency [43] | Potency [44] | Potency [45] | Potency [46] | Potency [47] | Potency [48] | Potency [49] | Potency [50] | Potency [51] | Potency [52] | Potency [53] | Potency [54] | Potency [55] | Potency [56] | Potency [57] | Potency [58] | Potency [59] | Potency [60] | Potency [61] | Potency [62] | Potency [63] | Potency [64]
